The text below walks through data of PubChem BioAssay AID430 (Sanford-Burnham Center for Chemical Genomics, 2006).

Structures are written as SMILES. About 1,100 (1.7%) of roughly 63,000 compounds were called active. Only a selection was taken, and actives are over-represented in it overall. Measured potencies and affinities stand elsewhere. Unmarked numbers belong to inactive results. Rule as the data show it: active = cytotoxicity above about 50%; inactive = the rest.

The assay in a line: HPDE-C7 pancreatic duct cell viability loss – fluorescence, HTS (AID 430).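 Also: cells exposed to compound for 48 hours before viability readout; 0% = vehicle and 100% = reference cytotoxic drug.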 As to conditions: HPDE-C7 pancreatic duct cells viability, at 10 µM, active compounds read high.
As to `Cc1cc(C)c2cc(C#N)c(SCC(=O)NCC3CCCO3)nc2c1` (stereo not drawn), the cytotoxicity was -15.1%.

Turning to `O=C(NC1CCCCC1)c1ccc(CS(=O)(=O)Cc2ccccc2F)o1`, the cytotoxicity is -6.3%. As to `Cc1cccc(OCC(=O)Nc2cc(C)ccc2O)c1`, the cytotoxicity is -6%. For the molecule `CCOC(=O)N1CCN(c2c(NCc3cccs3)c(=O)c2=O)CC1`, the cytotoxicity is 46.8%. For `O=C(O)COc1ccc2nsnc2c1Cl`, the cytotoxicity is -25.1%. In the case of `Cc1cccc(Nc2ccccc2C(=O)O)c1C` it was 3.8%; in that of `COC(=O)c1ccsc1NC(=O)c1ccc(Cl)s1`, -0.2%; in that of `COC(=O)C1=C(N)OC2=C(C(=O)CC(C)(C)C2)C1c1ccoc1` (stereo not drawn), -0.4%. In the case of `COc1cc2oc(=O)c(Br)c(C)c2c(OC)c1OC` it was -8.6%. In the case of `N#CCSc1nnc(COc2cccc3ccccc23)n1-c1ccccc1` it was 37.6%; in that of `CCCCP(=O)(CCCC)Cc1ccccc1O`, -0.6%; in that of `CN(C)CCCN1c2ccccc2CCc2ccc(Cl)cc21`, 31.8%. For `CCCSc1nnc(Sc2nnnn2-c2ccccc2)s1`, the cytotoxicity is 81% (active). As for `O=C(CCC1CCCCC1)N1CCN(Cc2ccc3c(c2)OCO3)CC1`, the figure is -7.9%; as for `CC(=O)Nc1nc(C)c(-c2csc(Nc3ccc(O)cc3)n2)s1`, 58.6% (active). On to `COC(=O)c1ccc2c(=O)n(CCC3=CCCCC3)c(SCC(=O)N3CCCC3)nc2c1`, for which the cytotoxicity is -13.9%. As to `c1ccc(N2CCOCC2)c(Nc2nc3ccccc3n3cnnc23)c1`, the cytotoxicity was -9.9%. As to `O=C(NCc1ccco1)c1ccc(S(=O)(=O)N2CCCc3ccccc32)cc1`, the cytotoxicity was -2.8%. In the case of `COc1ccc(CCNC(=O)CSc2nnnn2Cc2ccc3c(c2)OCO3)cc1OC` it was -16.4%.

Regarding `Cc1nn(-c2ccccc2)c(OC(=O)c2cccs2)c1S(=O)(=O)c1ccccc1`, the cytotoxicity is -5.8%. Turning to `CCCCn1c(CCC(=O)O)ccc1-c1cccs1`, the cytotoxicity was -30.1%.

Regarding `CC12CCC(C(N)=O)(c3nc4ccccc4nc31)C2(C)C` (stereo not drawn), the cytotoxicity was -7.6%. As for `CC(C)CC(OC(=O)c1ccco1)C(=O)NC1CCCCC1` (stereo not drawn), the figure is -5.1%; as for `CCCn1c(C)nc2c(c1=O)c1nc3ccccc3nc1n2-c1ccc2c(c1)OCCO2`, 51.4% (active). Turning to `Nn1c(Cc2ccccc2F)nnc1SCC(=O)N1CC(=O)Nc2ccccc21`, the cytotoxicity is -3.4%. As for `CC(NC(=O)Nc1nccs1)(C(F)(F)F)C(F)(F)F`, the figure is -4.1%; as for `NC(=O)CSc1nnc(Cn2c(=O)sc3ccccc32)n1-c1ccccc1`, 3.5%; as for `N#Cc1ccc(-c2ccco2)nc1SCC(=O)c1ccc(Cl)cc1`, 21.1%. Take `Brc1cnn(-c2nc(N3CCOCC3)nc(N3CCOCC3)n2)c1`: the cytotoxicity was 5.8%.

For the molecule `COC(=O)c1ccc(CSc2ncnc3c2nnn3-c2ccc(OC)cc2)o1`, the cytotoxicity is -1%. As for `COCCn1c(C(C)C)nc2oc3ccccc3c(=O)c2c1=O`, the figure is -9.4%.

Turning to `c1coc(-c2nc(-c3ccco3)c(-c3ccco3)nc2-c2ccco2)c1`, the cytotoxicity is -9.1%. In the case of `COc1ccc(NS(=O)(=O)c2ccc(C)c(C(=O)O)c2)cc1` it was 5%; in that of `Cn1c(C(=O)OCC(=O)NCc2cccs2)cc2sccc21`, 9.4%; in that of `COCCCn1c2nc3ccccc3nc2c2c(=O)n(Cc3ccccc3Cl)cnc21`, -8.1%.

For the molecule `COc1ccc(C(=O)CSc2nnc(-c3ccc(S(=O)(=O)N4CCOCC4)cc3)o2)cc1`, the cytotoxicity is 56.1% (active). As for `COc1ccc(-c2oc3ncn4nc(COc5ccccc5)nc4c3c2-c2ccc(OC)cc2)cc1`, the cytotoxicity was 54.9% (active). In the case of `NC(=O)c1nn(-c2ccccc2)nc1NC(=O)CN1CCCCC1` it was -13.3%; in that of `Cc1nnc(NC(=O)c2cccc(F)c2)s1`, -2.4%; in that of `COc1cc(OC)cc(-n2c3nc4ccccc4nc3c3c(=O)n(CC4CCCO4)cnc32)c1` (stereo not drawn), -11.1%. As for `O=C(Nc1c(F)cc(F)cc1Br)c1cc(-c2ccco2)on1`, the figure is 58.5% (active). As for `CC(NC(=O)c1noc2c1CCCC2)c1ccccc1` (stereo not drawn), the figure is 4.7%. As for `CCOCCCNC(=O)Cn1ncc2c(=O)oc3ccccc3c21`, the cytotoxicity is -3.8%. For `Clc1ccc(OCc2nc(-c3ccncc3)no2)c(Cl)c1`, the cytotoxicity is -6.9%. Turning to `COc1ccc(/C(O)=C2\C(=O)C(=O)N(c3cc(C)on3)C2c2ccccc2OC)cc1` (stereo not drawn), the cytotoxicity is -1.9%.

With `CC(C)(C)NC(=O)CSc1nsc(SCC(=O)NC(C)(C)C)c1C#N`, the cytotoxicity was 1.2%. In the case of `COc1ccccc1OCCCCNCCO` it was -0.7%; in that of `Cc1oc(-c2ccc(Cl)cc2)nc1CN1CCC(C(=O)NCc2cccnc2)CC1`, -28.8%; in that of `O=C(O)c1ccc(CN2C(=O)CSC2=S)cc1`, 19.2%. For the molecule `CCOC(=O)c1ccc(-n2[nH]c(-c3ccccc3)cc2=O)cc1`, the cytotoxicity is 66.3% (active). As for `CCCCN(CC)S(=O)(=O)c1ccc(C(=O)Nc2nnc(CSC)o2)cc1`, the cytotoxicity is 23.6%. In the case of `COc1ccccc1NC(=O)N(Cc1ccco1)Cc1cc2cc(C)cc(C)c2[nH]c1=O` it was 59.5% (active); in that of `CCN(CC)S(=O)(=O)c1ccc(-c2nnc(SCC(=O)c3ccc(OC)cc3)o2)cc1`, -7.3%; in that of `Cc1ccc(C2C=C(c3ccccc3OC(F)F)Nc3ncnn32)cc1` (stereo not drawn), -8.7%.

`CCc1nc(OCCN(C)C)c2oc3ccccc3c2n1`: the cytotoxicity is -12.4%. Take `COc1ccccc1C(=O)NCc1ccncc1`: the cytotoxicity is -7.2%. For `O=C1Cc2ccccc2N1c1ccccc1`, the cytotoxicity is -6.3%. As for `CNS(=O)(=O)c1ccc(Oc2ccc(S(=O)(=O)NC)cc2)cc1`, the figure is 5%; as for `CCOC(=O)COc1cccc2c(=O)n(CC(=O)N3CCN(C(=O)OCC)CC3)ccc12`, -9.2%; as for `O=C(CSc1nnc(C23CC4CC(CC(C4)C2)C3)o1)Nc1ccc(N2CCOCC2)c(Cl)c1`, -10%. In the case of `O=C(c1nn2c(C(F)(F)F)cc(-c3ccco3)nc2c1Br)N1CCCc2ccccc21` it was 51.8% (active); in that of `O=C(c1ccco1)N(CCCN1CCOCC1)c1nc(-c2ccc(F)cc2)cs1`, 11.3%; in that of `CC(C)CCn1nc(C(=O)OC(C)C(=O)NC(N)=O)c2ccccc2c1=O` (stereo not drawn), -13.9%.
